Sampled rows, rich in hits. Any-hit rate of the full collection: about 18%.
IL1B secr inh: inhibitors of inflammasome signaling (IL-1 beta secretion). THP-1 LPS/ATP IL-1B secretion, AlphaLISA, 16 h; hits give low values. activity change, % at 57.5 µM. 4.7% of 360,000 active. AID 743279; in the data active = activity change below about -50%; inconclusive = mostly about -30% to -49%; note: % is set by controls: 0 for no effect and ±100 for the full control effect
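THP-1 cells pretreated 1 hr with compounds (up to 57.5 uM final), then stimulated with LPS (250 ng/mL final) plus ATP (1.25 mM final); secreted IL-1B measured by AlphaLISA after 16 hr, decreased signal indicating inhibition.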
TGFb inhibitor: blocks TGF-b signaling. HepG2 CAGA-GFP TGF-b/SMAD3 reporter, GFP fluorescence, 18 h; TGF-beta stimulated, 500 pg/mL final. Potency, µM (titrated, usually from 46.1 µM), for the others: at the highest dose activity, negative = inhibition, actives largely listed as inhibitors. 1.2% of 410,000 active. AID 588855; note: potency is the fitted concentration of half-maximal effect; % is set by controls: 0 for no effect and ±100 for the full control effect; nearly all actives have a fitted effect of over 65% in size
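HEPG2 CAGA-GFP cells (1000/well, DMEM with 1% FBS) were pre-incubated 2 h at 37 degrees C, given compound by pin tool, then stimulated with TGF-beta at 500 pg/mL final for 18 h before per-cell GFP fluorescence imaging.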
DT40 TDP1 no CPT: qHTS for Inhibitors of human tyrosyl-DNA phosphodiesterase 1 (TDP1): qHTS in cells in absence of CPT. 15% of 420,000 active. DT40 Tdp1-/- hTDP1 cells, no CPT, ATP luminescence, 48 h. Potency, µM (highest dose often 46.2 µM), inactives show top-dose activity change, negative = growth inhibition, actives largely listed as inhibitors; note: potency is the fitted concentration of half-maximal effect; % is set by controls: 0 for no effect and ±100 for the full control effect; nearly all actives have a fitted effect of over 55% in size
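Growth kinetics read by CellTiter-Glo luminescence after ≥48 hr at 37 °C. Cells: DT40 Tdp1-/- stably carrying human TDP1, 400 per well, compound exposure in the absence of CPT (DMSO vehicle).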
HepG2 viability: counter-screen for TGF-b inhibitors: cytotoxicity in HepG2 cells | 0.76% of 410,000 active | HepG2 CAGA-GFP viability, ATP luminescence, 18 h | Potency, µM (series often up to 46.1 µM), for inactives: at the top dose activity change, negative = cytotoxicity, usual class: cytotoxic; note: potency is the fitted concentration of half-maximal effect
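HepG2 CAGA-GFP cells (1000/well, DMEM with 1% FBS) received compound, then TGF-beta at 500 pg/mL final, and were incubated 18 hours at 37 degrees C. Viability was read by CellTiter-Glo luminescence. Media-only wells were set as complete cell-killing and DMSO as no toxicity.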
TDP1 block: blocks human tyrosyl-DNA phosphodiesterase 1; Q9NUW8; Potency, µM (top dose mostly 130 µM), for inactives: top-dose activity change, negative = inhibition, actives largely listed as inhibitors; recombinant TDP1, AlphaScreen DNA substrate cleavage; 0.28% of 350,000 active; note: potency is the fitted concentration of half-maximal effect; % is set by controls: 0 for no effect and ±100 for the full control effect; nearly all actives have a fitted effect of over 40% in size
Target sequence (Q9NUW8 whole entry, looked up): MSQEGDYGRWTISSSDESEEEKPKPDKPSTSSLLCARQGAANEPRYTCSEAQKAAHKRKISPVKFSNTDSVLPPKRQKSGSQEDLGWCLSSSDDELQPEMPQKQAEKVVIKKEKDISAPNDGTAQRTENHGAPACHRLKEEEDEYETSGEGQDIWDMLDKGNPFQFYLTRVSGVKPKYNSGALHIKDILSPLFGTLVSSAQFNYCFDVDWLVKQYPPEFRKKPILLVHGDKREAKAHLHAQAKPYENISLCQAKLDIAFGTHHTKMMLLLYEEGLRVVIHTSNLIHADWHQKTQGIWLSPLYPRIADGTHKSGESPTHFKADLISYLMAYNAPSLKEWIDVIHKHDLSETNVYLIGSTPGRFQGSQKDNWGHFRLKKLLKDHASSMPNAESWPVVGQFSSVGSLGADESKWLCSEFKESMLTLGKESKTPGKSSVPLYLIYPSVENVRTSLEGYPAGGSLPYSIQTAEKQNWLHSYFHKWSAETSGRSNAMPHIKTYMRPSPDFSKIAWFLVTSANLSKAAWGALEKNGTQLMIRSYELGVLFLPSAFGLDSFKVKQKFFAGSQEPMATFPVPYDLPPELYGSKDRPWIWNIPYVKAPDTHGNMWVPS
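E. coli-derived human Tdp1, 1 nM final. Cpd preinc 15 min RT; substrate 15 nM final, 5 min RT; AS bead mix 10 ug/ml final, 10 min RT. Signal loss = tyrosine-FITC cleavage. No-enzyme wells = max signal.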
DT40 TDP1 CPT: DT40-hTDP1 cell growth loss with CPT; chicken DT40 Tdp1-/-;hTDP1 cells + 20 nM CPT, ATP luminescence, 48 h; Potency, µM (titrated, usually from 46.2 µM), for inactives: at the top dose activity change, negative = growth inhibition, usual class: inhibitors; 12% of 420,000 active; AID 686979; note: potency is the fitted concentration of half-maximal effect; % is set by controls: 0 for no effect and ±100 for the full control effect; nearly all actives have a fitted effect of over 55% in size
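Cell growth measured by CellTiter-Glo luminescence after a minimum 48 h, 37 C compound exposure with 20 nM CPT in Tdp1-knockout DT40 cells stably expressing hTDP1, seeded 400/well; qHTS titration format.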
An asterisk follows results filed as active; ? = inconclusive; / = not tested or not shown; [ ] = dose if it differs, or a comment. Unless noted, calls come from the whole dose curve; as a rule, active = well fitted curve in the direction sought with a large enough effect; inconclusive = small, poorly fitted or top-dose-only effect, or another doubt; inactive = no such curve, though single readings can be large; an effect the other way counts as inactive or inconclusive.

SMILES | IL1B secr inh | TGFb inhibitor | DT40 TDP1 no CPT | HepG2 viability | TDP1 block | DT40 TDP1 CPT
COc1cc(OC)c2c(C)cc(=O)oc2c1C(CCN1CCN(c2ccccc2)CC1)c1ccc2c(c1)OCO2 (stereo not drawn) | 48 | -11% | 21µM* | -2% | 11% | 5.2µM*
O=C(NNC(=S)NC(=O)c1cccnc1)c1ccccc1 | 42 | -4% | 23µM* | -5% | 4% | ?
CCCCCn1nc(C(=O)N2CCc3ccccc32)c2ccccc2c1=O | 8 | ? | ? | -29% | -3% | ?
CC(Sc1nnc(N)s1)C(=O)Nc1ccc2c(c1)OCCO2 (stereo not drawn) | 9 | -9% | 8% | -14% | 4% | 15%
Cc1cc(=O)oc2cc(OCC3CC(c4ccc(N(C)C)cc4)=NO3)ccc12 (stereo not drawn) | 50 | 0% | -20% | -35% | 8% | -19%
N#Cc1ccc(C23CC4(C2)[C@H](CN(Cc2ccc(C(F)(F)F)cc2)[C@@H]4c2ccccc2)C3c2ccc(C(F)(F)F)cc2)cc1 (stereo partly drawn) | 13 | -11% | 21µM* | -22% | 6% | ?
COc1cc(CN2CCN(C(c3ccccc3)c3ccccc3)CC2)cc(OC)c1OC | 8 | ? | 3.3µM* | -22% | / | 8.2µM*
Cc1ccccc1CN1CCN(C(=O)c2cc(-c3ccncc3)nc3ccccc23)CC1 | 0 | -1% | 12µM* | -24% | 8% | 21µM*
CN1CCN(CCCN2c3ccccc3Sc3ccccc32)CC1 | / | / | ? | / | 9% | ?
CCOc1ccc(CCNC(=O)c2ccc(CS(=O)Cc3ccc(Cl)cc3)o2)cc1 (stereo not drawn) | -8 | ? | ? | -16% | 2% | 16µM*
NC(=S)N=Nc1c(O)n(CCCl)c2ccccc12 | -8 | -28% | 2.6µM* | -20% | 6% | 13µM*
COc1cc(OC)c(NC(=O)CN(C)S(=O)(=O)c2ccc3c(c2)CCCC(=O)N3)cc1Cl | / | -3% | / | 0% | 1% | /
CC1CCN(S(=O)(=O)c2ccc3nc(-c4ccccn4)cc(C(=O)NCCN(C)Cc4ccccc4)c3c2)CC1 | -10 | -7% | 5.8µM* | -18% | 1% | 7.3µM*
CN(C)S(=O)(=O)c1ccc2[nH]cc(/C=C/c3nc4ccccc4c(=O)n3-c3ccccc3)c2c1 | 12 | -9% | 5.2µM* | -24% | 0% | 5.8µM*
O=C(NC1CC1)[C@@H]1C[C@@H](Sc2nc3ccccc3[nH]2)CN1CC1CCCCC1 | / | / | ? | / | / | -3%[9.04 µM]
C[C@H]([C@H](C)N1CC(=O)NC(=O)C1)N1CC(=O)NC(=O)C1 | / | / | / | / | 21% | /
CCOc1ccc(NS(=O)(=O)c2ccc(C(=O)N(C)CC(=O)Nc3ccccc3Br)cc2)cc1 | 0 | -17% | ? | -3% | / | ?
C=CCCCCCCCCCCCC(O)CC(O)CO (stereo not drawn) (tested in a mixture with another compound) | / | / | -18% | / | -10%[56.1 µM] | ?
NS(=O)(=O)c1ccc(NC(=O)c2ccc(S(=O)(=O)N3CCc4ccccc43)cc2)cc1 | 27 | ? | ? | -2% | 0% | ?
CC/C(=N\NC(=O)OC)c1ccc(OC(F)F)cc1 | -1 | 3% | 1% | 10µM* | -8% | -8%
COc1cccc(CNC(=O)CSc2n[nH]c(-c3ccccc3Cl)n2)c1OC | / | -18% | -23% | -6% | -3% | -28%
